Values without a mark were called inactive.
assay: FRG1 promoter luciferase signal modulators, primary screen, FRG1 inhibition for FSHD, cell-based, C2C12 myotubes, firefly/Renilla luciferase, luminescence (AID 1084); settings: higher = more signal, called active from +8 up or from −8 down

Row | Structure (SMILES) | z-score
1 | C=CCC(OC(C)=O)[C@@H]1[C@@H](N(Cc2cc3ccccc3o2)C(=O)Cc2ccc(OC)cc2)c2cc(OCCCO)ccc2N1C(=O)c1ccc2ccccc2n1 (some centres undefined) | 0.544
2 | C=C(COC)/C(=C/C[C@@H](OC(C)=O)c1ccccc1OCCO)c1cnc2ccccc2c1 | -0.305
3 | Cc1ccc(S[C@]2(C(=O)NCC(F)(F)F)CC(=O)N(Cc3ccccc3C(F)(F)F)[C@@H]2c2ccc(CO)cc2)cc1 | -1.82
4 | C=CCC(OC(C)=O)[C@@H]1[C@@H](N(Cc2cccc3ccccc23)C(=O)Cc2ccc(OC)cc2)c2cc(OCCCO)ccc2N1C(=O)c1ccc2ccccc2c1 (some centres undefined) | -1.75
5 | COc1ccc([Si](C)(C)[C@@H]2[C@@H](CC(=O)N(CCO)Cc3ccccc3)O[C@]3(C(=O)N(Cc4ccc(N5C(=O)c6cccc7cccc5c67)cc4)c4ccccc43)[C@H]2C)cc1 | -1.76
6 | COC(=O)[C@@]1(Cc2ccc(OC)cc2)[C@H]2c3cc(C(=O)N(C)C)[nH]c3C[C@H]2CN1C(=O)c1ccccc1 | 1.04
7 | CCOc1cc(C(O)C2C=CC3C(=O)N(c4ccccc4)C(=O)C3N2Nc2ccccc2F)ccc1O (centres undefined) | 0.118
8 | O=C1O[C@@H](c2ccccc2)[C@@H](c2ccccc2)N2[C@@H](c3ccc(OCCO)cc3)[C@]3(C(=O)Nc4ccc(C#CC5(O)CCCCCC5)cc43)[C@@H](C(=O)O)[C@H]12 | 0.259
9 | COc1ccc(C(=O)Nc2ccc(CN3C(=O)[C@@]4(O[C@@H](CCn5cc(CCO)nn5)[C@H]([Si](C)(C)c5ccc(OC)cc5)[C@H]4C)c4ccccc43)cc2)cc1 | -3.59

— PubChem BioAssay
